Measurements reported in PubChem BioAssay.
The source made the active and inactive calls.

Legend:
[1] = system: PRMT1 (protein arginine N-methyltransferase 1); assay: small molecules binding arginine methyltransferase PRMT1 – biochemical, small-molecule microarray, 635 nm fluorescence, primary screen (AID 1088); settings: higher = more signal;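 also: binding of Prmt1 protein to compounds spotted on small-molecule microarray slides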
[2] = growth effects on S. cerevisiae YJM789 – YJM789 clinical isolate, OD600, 24 h, basal, primary screen (AID 1089); settings: higher = more signal, called active from +8 up or from −8 down;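 also: growth of clinical yeast isolate S. cerevisiae YJM 789 seeded 1000 cells per well; test concentration not given here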
[3] = S. pombe growth modifiers, basal conditions – strain 972, OD600, 24 h, no modulator, primary screen (AID 1090);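 also: basal condition with compound alone and no growth modifier present; test concentration not given here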; settings: S. pombe 972 growth, higher = more signal, called active from +8 up or from −8 down
[4] = budding yeast growth modifiers under rapamycin – strain BY4716, OD600, 96 h, primary screen (AID 1091); also: test concentration not given here; settings: S. cerevisiae BY4716 + rapamycin, higher = more signal, called active from +8 up or from −8 down
[5] = target: Torsin-1A-interacting protein 2 (Homo sapiens) (UniProt Q8NFQ8); assay: small molecules binding lysate-expressed LULL1 – cell lysate, human LULL1 lysate, 635/667 nm fluorescence, primary screen (AID 1092); settings: small-molecule microarray, hLULL1 lysate binding, 635 nm fluorescence; higher = more signal;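 also: probe is lysate of COS7 cells overexpressing human LULL1; score merges per-feature 667 nm fluorescence with signal-to-noise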
[6] = optical density change of DRC41 E. coli – strain DRC41, OD650, 24 h, E. coli filamentation project, primary screen (AID 1093);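 also: MC1000 strain lacking acrAB efflux and sulA so SOS filamentation is blocked; test concentration not given here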; settings: E. coli DRC41 growth, higher = more signal, called active from +8 up or from −8 down
[7] = probe aLefty2 binding to arrayed compounds – biochemical, biotinylated probe, 635/667 nm fluorescence, primary screen (AID 1094); settings: small-molecule microarray, higher = more signal;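 also: score merges spot fluorescence near 667 nm with spot signal-to-noise ratio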
[8] = system: Noggin (protein binding on small-molecule microarray); assay: small molecules binding Noggin protein – biochemical, 635/667 nm fluorescence, primary screen (AID 1095); settings: 635 nm fluorescence, higher = more signal;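 also: score merges 667 nm feature fluorescence with signal to noise over triplicate slides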
[9] = target: Neurogenic locus notch homolog protein 3 (Homo sapiens) (UniProt Q9UM47); assay: small molecules binding NOTCH3 protein – biochemical, 635/667 nm fluorescence, primary screen (AID 1096); settings: small-molecule microarray, 635 nm fluorescence, higher = more signal
[10] = probe aEGFR binding to arrayed compounds – biochemical, biotinylated probe, 635/667 nm fluorescence, primary screen (AID 1097); settings: small-molecule microarray, higher = more signal;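 also: probe is a biotinylated anti-EGFR antibody binding compounds printed on slides; score combines fluorescence near 667 nm and signal to noise of each spot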

Chain of Neurogenic locus notch homolog protein 3 (Homo sapiens) (Q9UM47 whole entry, looked up): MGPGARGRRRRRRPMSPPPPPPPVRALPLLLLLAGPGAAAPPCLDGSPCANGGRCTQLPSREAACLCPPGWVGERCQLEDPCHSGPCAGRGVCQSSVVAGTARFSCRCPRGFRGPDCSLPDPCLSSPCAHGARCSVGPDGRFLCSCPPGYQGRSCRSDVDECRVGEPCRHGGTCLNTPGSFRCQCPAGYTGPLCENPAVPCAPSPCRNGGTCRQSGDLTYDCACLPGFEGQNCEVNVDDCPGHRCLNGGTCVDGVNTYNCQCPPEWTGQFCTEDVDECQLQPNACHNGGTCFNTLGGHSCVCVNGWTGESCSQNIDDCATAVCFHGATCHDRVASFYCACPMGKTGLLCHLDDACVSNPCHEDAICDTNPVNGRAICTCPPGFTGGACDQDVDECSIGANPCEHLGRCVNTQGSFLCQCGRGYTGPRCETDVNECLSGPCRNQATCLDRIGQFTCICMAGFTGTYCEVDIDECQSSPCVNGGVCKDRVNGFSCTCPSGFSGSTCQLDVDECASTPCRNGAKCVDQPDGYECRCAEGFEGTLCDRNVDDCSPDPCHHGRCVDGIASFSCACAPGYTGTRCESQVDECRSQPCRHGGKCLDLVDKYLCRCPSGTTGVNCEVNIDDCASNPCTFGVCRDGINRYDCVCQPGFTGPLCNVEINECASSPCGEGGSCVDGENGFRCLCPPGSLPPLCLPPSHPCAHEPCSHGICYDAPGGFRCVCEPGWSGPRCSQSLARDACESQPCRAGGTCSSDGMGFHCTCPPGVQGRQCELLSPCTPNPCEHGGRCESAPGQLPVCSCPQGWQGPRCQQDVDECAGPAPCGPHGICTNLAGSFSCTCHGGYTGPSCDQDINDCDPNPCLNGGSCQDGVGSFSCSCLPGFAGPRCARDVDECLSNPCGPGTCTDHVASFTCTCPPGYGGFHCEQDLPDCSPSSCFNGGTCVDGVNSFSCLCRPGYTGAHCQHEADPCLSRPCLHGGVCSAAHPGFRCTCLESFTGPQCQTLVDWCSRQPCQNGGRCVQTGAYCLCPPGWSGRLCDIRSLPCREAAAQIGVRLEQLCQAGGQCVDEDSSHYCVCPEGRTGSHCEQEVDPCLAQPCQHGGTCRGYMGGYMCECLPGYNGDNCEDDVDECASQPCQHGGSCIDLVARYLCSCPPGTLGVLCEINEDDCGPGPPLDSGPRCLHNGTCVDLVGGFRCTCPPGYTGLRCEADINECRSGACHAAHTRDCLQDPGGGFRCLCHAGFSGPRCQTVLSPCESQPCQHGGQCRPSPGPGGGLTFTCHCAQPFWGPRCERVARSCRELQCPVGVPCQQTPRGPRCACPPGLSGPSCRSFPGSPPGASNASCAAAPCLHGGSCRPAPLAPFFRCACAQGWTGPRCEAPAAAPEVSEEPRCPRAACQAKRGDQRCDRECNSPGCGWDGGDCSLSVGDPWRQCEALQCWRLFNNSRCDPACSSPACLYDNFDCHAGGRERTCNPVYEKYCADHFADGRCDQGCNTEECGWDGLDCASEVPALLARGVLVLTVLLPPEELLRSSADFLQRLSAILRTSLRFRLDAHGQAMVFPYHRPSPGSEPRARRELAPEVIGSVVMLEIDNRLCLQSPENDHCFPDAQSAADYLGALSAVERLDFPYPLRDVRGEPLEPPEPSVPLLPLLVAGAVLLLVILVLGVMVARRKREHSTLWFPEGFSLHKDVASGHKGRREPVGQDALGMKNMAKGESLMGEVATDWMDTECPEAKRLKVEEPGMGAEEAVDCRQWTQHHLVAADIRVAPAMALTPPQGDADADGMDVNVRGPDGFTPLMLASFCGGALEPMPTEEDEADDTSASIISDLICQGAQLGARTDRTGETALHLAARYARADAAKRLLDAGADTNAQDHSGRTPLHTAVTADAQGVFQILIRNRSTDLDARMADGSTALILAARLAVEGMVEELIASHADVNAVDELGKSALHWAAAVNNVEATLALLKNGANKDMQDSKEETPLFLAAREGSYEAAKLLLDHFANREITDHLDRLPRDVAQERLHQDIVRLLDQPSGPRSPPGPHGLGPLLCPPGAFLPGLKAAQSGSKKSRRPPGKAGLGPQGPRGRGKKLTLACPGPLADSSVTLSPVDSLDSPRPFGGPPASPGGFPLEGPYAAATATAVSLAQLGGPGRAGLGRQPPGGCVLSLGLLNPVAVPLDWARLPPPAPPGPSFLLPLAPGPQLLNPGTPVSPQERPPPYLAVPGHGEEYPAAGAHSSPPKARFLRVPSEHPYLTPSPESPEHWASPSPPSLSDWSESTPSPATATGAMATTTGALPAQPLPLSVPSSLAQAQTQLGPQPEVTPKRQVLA
Chain of Torsin-1A-interacting protein 2 (Homo sapiens) (Q8NFQ8 whole entry, looked up): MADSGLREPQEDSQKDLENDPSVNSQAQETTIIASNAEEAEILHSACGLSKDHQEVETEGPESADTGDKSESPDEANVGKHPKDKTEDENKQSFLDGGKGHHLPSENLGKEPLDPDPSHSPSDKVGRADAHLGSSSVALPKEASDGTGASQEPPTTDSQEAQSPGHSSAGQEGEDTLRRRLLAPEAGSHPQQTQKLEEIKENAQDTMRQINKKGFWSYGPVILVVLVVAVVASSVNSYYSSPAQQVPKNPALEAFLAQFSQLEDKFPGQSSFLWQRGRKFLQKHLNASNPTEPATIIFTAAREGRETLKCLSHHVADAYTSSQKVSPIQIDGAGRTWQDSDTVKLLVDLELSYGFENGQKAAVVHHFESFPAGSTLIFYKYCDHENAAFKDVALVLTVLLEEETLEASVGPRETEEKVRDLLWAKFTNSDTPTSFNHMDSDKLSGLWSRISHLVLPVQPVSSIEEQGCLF

| SMILES | composite z-score [1] | z-score [2] | z-score [3] | z-score [4] | composite z-score [5] | z-score [6] | composite z-score [7] | composite z-score [8] | composite z-score [9] | composite z-score [10] |
| --- | --- | --- | --- | --- | --- | --- | --- | --- | --- | --- |
| C=CCNC(=O)[C@H]1[C@@H]2C(=O)O[C@@H](c3ccccc3)[C@@H](c3ccccc3)N2[C@@H](c2ccc(O)cc2)[C@]12C(=O)N(C(=O)OCCOC)c1ccc(C#CCCO)cc12 | 1.58 | 1.16 (inactive) | -0.47 (inactive) | 0.804 (inactive) | 2.97 | 1.07 (inactive) | -0.0916 | -0.176 | -0.15 | -0.0163 |
| COC(=O)C[C@H]1O[C@]2(C(=O)N(Cc3ccccc3)c3ccc(NC(C)=O)cc32)[C@@H](C)[C@@H]1[Si](C)(C)c1ccc(OC)cc1 | 0.994 | 0.747 (inactive) | 0.19 (inactive) | 2.53 (inactive) | 1.56 | 0.0208 (inactive) | -0.082 | 1.09 | 1.14 | -0.108 |
| C=C(C(=O)CC[C@H](OC(C)=O)c1ccc(OCCO)cc1)C(C)C | 1.19 | -24.6 (active) | -20.5 (active) | -4.29 (inactive) | 0.739 | 2.11 (inactive) | -0.212 | 1.22 | 0.801 | -0.156 |
| COc1ccc(C(O)C2C=CC3C(=O)N(C)C(=O)C3N2Nc2ccccc2)cc1OCc1ccccc1 (stereo not given) | 1.49 | -4.02 (inactive) | 1.11 (inactive) | 0.317 (inactive) | 3.41 | -1.2 (inactive) | 0.287 | 0.102 | 0.742 | 0.0099 |
| C=CCOC(=O)[C@@H]1[C@H]2C(=O)O[C@H](c3ccccc3)[C@H](c3ccccc3)N2[C@H](c2ccc(OCCOC(=O)[C@@H]3C[C@@H]4C(=O)NCC(=O)N4[C@@H]3c3cccc(OCCO)c3)cc2)[C@@]12C(=O)Nc1ccc(I)cc12 | 1.53 | 0.895 (inactive) | 1.01 (inactive) | 2.19 (inactive) | 2.53 | -0.637 (inactive) | -0.0654 | 1.14 | 1.1 | 0.0618 |
| [N-]=[N+]=Nc1ccccc1[C@H]1OC(c2ccc(OCCCO)cc2)=N[C@@]1(CCS(=O)(=O)c1ccccc1)C(=O)O | 0.164 | -0.775 (inactive) | -3.52 (inactive) | -0.0047 (inactive) | 3.2 | 1.46 (inactive) | 0.308 | -0.688 | -0.0883 | -0.179 |
| C=C[C@H](COC(C)=O)N(Cc1ccc(OC(C)=O)c(OC)c1)S(=O)(=O)c1ccc(Br)cc1 | 0.484 | -2.5 (inactive) | -1.08 (inactive) | 0.105 (inactive) | 1.81 | 1.24 (inactive) | 0.15 | 0.337 | 0.176 | 0.312 |
| CC(C)C[C@@H]1NC(=O)[C@@H]2C[C@H](C(=O)NCCCCCC[N+](C)(C)C)[C@H](c3ccc(O)cc3)N2C1=O | 1.56 | 0.633 (inactive) | 0.904 (inactive) | 0.445 (inactive) | 3.21 | 0.266 (inactive) | -0.0437 | 0.857 | 0.873 | -0.176 |
| C=CCC(OC(C)=O)[C@@H]1[C@@H](N(Cc2ccc(-c3ccccc3)cc2)C(=O)Cc2ccc(OC)cc2)c2cc(OCCCO)ccc2N1C(=O)c1ccc2ccccc2n1 (stereo not given in full) | -0.298 | -1.15 (inactive) | -0.832 (inactive) | -0.551 (inactive) | 1.02 | 0.374 (inactive) | 0.0171 | -0.49 | 0.0617 | -0.0784 |
